{"source": "PubChem BioAssay (Tox21)", "key": {"[1]": {"target": "Cytochrome P450 1A2 (Homo sapiens) (UniProt P05177)", "sequence (P05177 whole entry, looked up)": "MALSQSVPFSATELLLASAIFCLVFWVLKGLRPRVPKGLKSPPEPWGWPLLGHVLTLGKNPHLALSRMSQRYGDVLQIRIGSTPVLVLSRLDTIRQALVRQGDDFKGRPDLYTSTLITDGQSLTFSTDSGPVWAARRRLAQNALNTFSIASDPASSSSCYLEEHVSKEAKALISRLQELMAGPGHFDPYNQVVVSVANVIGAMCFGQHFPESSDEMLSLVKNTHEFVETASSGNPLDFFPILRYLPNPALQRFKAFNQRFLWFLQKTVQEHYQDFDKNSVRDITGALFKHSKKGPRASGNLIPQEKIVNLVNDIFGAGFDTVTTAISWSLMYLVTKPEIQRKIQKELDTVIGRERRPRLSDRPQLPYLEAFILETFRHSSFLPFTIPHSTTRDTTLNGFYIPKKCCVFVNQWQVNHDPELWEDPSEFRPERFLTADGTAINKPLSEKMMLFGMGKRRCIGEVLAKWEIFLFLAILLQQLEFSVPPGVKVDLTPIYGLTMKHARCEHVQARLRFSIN", "assay": "Cytochrome P450 Family 1 Subfamily A Member 2 (CYP1A2) small molecule antagonists: luciferase reporter qHTS assay (AID 1671199); for activity change, negative = inhibition: series mostly up to about 120 µM", "in_short": "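Read-out is luminescence from luciferin detection reagent (20 min) proportional to CYP1A2 activity; compounds in DMSO preincubated 10 min with enzyme and proluciferin substrate, then NADPH regeneration solution, 1 h, room temperature.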"}, "[2]": {"target": "Voltage-gated inwardly rectifying potassium channel KCNH2 (Homo sapiens) (UniProt Q12809)", "sequence (Q12809 whole entry, looked up)": "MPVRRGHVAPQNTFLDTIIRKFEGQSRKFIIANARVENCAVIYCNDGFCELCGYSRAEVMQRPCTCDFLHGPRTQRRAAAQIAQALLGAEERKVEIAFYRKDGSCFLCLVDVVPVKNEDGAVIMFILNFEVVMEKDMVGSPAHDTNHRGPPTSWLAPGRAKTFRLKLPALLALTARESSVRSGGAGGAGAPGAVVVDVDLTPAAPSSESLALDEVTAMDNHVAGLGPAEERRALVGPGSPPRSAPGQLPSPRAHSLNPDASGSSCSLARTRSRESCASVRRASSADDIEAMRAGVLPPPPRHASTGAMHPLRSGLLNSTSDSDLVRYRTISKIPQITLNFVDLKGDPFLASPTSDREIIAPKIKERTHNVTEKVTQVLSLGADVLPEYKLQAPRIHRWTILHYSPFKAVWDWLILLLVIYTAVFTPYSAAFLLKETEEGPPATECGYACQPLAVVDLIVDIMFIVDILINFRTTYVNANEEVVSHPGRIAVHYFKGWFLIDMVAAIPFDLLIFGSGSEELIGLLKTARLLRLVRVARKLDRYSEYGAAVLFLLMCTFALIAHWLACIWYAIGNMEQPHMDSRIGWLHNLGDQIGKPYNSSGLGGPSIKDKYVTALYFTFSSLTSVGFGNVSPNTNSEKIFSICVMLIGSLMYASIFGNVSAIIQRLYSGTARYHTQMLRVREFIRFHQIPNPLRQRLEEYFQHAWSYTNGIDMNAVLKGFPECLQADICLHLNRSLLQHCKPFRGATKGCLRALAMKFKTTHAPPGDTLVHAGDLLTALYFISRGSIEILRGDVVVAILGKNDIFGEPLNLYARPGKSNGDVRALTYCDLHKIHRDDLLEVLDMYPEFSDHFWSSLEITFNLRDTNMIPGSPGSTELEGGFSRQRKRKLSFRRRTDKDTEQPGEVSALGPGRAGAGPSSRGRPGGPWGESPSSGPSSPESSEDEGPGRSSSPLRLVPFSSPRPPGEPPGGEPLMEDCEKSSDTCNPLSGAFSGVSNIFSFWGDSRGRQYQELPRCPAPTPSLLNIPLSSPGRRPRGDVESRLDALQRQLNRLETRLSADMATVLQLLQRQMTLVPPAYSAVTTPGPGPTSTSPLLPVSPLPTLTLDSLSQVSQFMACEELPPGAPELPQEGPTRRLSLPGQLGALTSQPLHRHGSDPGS", "assay": "Human Ether-a-go-go-Related Gene (hERG) channel small molecule antagonists: fluorescence cell-based qHTS assay (AID 1671200);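 for activity change, negative = inhibition: hERG-expressing U2OS cells given a thallium stimulus after FluxOR II dye loading; series mostly up to about 77 µM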", "in_short": "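Kinetic two-minute fluorescence traces, sampled at 1 s, were collected following thallium stimulus of U2OS cells (1000 per well) that had been cultured overnight at 37 C and loaded with FluxOR II.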"}, "[3]": {"target": "Cytochrome P450 3A4 (Homo sapiens) (UniProt P08684)", "sequence (P08684 whole entry, looked up)": "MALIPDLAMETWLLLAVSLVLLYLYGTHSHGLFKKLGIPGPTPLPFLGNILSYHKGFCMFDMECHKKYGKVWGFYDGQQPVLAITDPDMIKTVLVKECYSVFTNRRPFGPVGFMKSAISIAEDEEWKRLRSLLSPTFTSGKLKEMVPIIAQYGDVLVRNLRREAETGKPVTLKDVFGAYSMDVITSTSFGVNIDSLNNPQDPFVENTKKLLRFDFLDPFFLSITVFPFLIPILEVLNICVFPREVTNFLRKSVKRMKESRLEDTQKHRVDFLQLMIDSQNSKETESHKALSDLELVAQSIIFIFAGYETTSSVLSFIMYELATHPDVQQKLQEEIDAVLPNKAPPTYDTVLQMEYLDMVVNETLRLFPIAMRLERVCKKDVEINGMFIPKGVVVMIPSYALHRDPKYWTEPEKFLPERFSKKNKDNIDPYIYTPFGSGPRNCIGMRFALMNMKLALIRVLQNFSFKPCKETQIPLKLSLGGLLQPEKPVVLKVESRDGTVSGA", "assay": "Cytochrome P450 Family 3 Subfamily A Member 4 (CYP3A4) small molecule antagonists: luciferase reporter qHTS assay (AID 1671201); for activity change, negative = inhibition: series mostly up to about 120 µM", "in_short": "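Proluciferin-to-luciferin conversion by CYP3A4, NADPH-regenerated, 1 h RT; luminescence read as RLU. Ketoconazole as control.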"}}, "note": "Inconclusive results are not listed. A call without a number means that no potency is given here. Unmarked numbers belong to inactive results. Activity calls are given as the source filed them. Calls come from the whole dose curve; as a rule, active = well fitted curve in the direction sought with a large enough effect in the repeat runs; inconclusive = weak or mixed curves; inactive = no such curve, though single readings can be large; an effect the other way counts as inactive or inconclusive. Note: nearly all actives have a fitted effect of over 50% in size. Potency is the fitted concentration of half-maximal effect.", "data": [{"smiles": "COc1cc(OC)c2ccc(=O)oc2c1", "values": [{"measurement": "Potency", "setting": "[1]", "value": "7.96 µM (active)"}, {"measurement": "Potency", "setting": "[2]", "value": "inactive"}, {"measurement": "Potency", "setting": "[3]", "value": "39.9 µM (active)"}]}, {"smiles": "CCC(=O)OCc1ccc(OC)cc1", "values": [{"measurement": "Potency", "setting": "[1]", "value": "57.8 µM (active)"}, {"measurement": "Potency", "setting": "[2]", "value": "inactive"}, {"measurement": "Potency", "setting": "[3]", "value": "inactive"}]}, {"smiles": "CC1CCC(C(C)CS)CC1S", "note": "(stereo not given)", "values": [{"measurement": "Potency", "setting": "[3]", "value": "31.7 µM (active)"}]}, {"smiles": "CCO[Si](C)(CCCOCC1CO1)OCC", "note": "(stereo not given)", "values": [{"measurement": "Potency", "setting": "[3]", "value": "39.9 µM (active)"}]}, {"smiles": "Cc1ccc(NC(=O)N(C)C)cc1NC(=O)N(C)C", "values": [{"measurement": "Potency", "setting": "[2]", "value": "inactive"}]}, {"smiles": "Nc1ccc(NC(=O)c2ccc(N)cc2)cc1", "values": [{"measurement": "Potency", "setting": "[1]", "value": "inactive"}, {"measurement": "Potency", "setting": "[2]", "value": "inactive"}, {"measurement": "Potency", "setting": "[3]", "value": "5.65 µM (active)"}]}, {"smiles": "Cc1cccc(C)c1NC(=O)c1cc(S(N)(=O)=O)c(Cl)cc1O", "values": [{"measurement": "Potency", "setting": "[1]", "value": "inactive"}, {"measurement": "Potency", "setting": "[2]", "value": "inactive"}, {"measurement": "Potency", "setting": "[3]", "value": "inactive"}]}, {"smiles": "[Cl][Nd]([Cl])[Cl]", "values": [{"measurement": "Potency", "setting": "[2]", "value": "inactive"}, {"measurement": "Potency", "setting": "[3]", "value": "inactive"}]}, {"smiles": "CC(=O)OCC(=O)[C@@]1(OC(C)=O)[C@@H](C)C[C@H]2[C@@H]3C[C@H](F)C4=CC(=O)C=C[C@]4(C)[C@@]3(F)[C@@H](O)C[C@@]21C", "values": [{"measurement": "Potency", "setting": "[2]", "value": "inactive"}, {"measurement": "Potency", "setting": "[3]", "value": "inactive"}]}, {"smiles": "CCCCCCCCCCCCCOS(=O)(=O)O", "values": [{"measurement": "Potency", "setting": "[1]", "value": "inactive"}, {"measurement": "Potency", "setting": "[2]", "value": "inactive"}, {"measurement": "Potency", "setting": "[3]", "value": "inactive"}]}, {"smiles": "CC(=O)C(=O)CC(C)C", "values": [{"measurement": "Potency", "setting": "[2]", "value": "inactive"}, {"measurement": "Potency", "setting": "[3]", "value": "inactive"}]}, {"smiles": "CCN(CC)c1cccc(O)c1", "values": [{"measurement": "Potency", "setting": "[1]", "value": "64.6 µM (active)"}, {"measurement": "Potency", "setting": "[2]", "value": "inactive"}, {"measurement": "Potency", "setting": "[3]", "value": "20.4 µM (active)"}]}, {"smiles": "Nc1ccc(N=Nc2ccc(N)cc2)cc1", "values": [{"measurement": "Potency", "setting": "[1]", "value": "10 µM (active)"}, {"measurement": "Potency", "setting": "[2]", "value": "inactive"}, {"measurement": "Potency", "setting": "[3]", "value": "5.02 µM (active)"}]}, {"smiles": "O=NN(CCCl)C(=O)NCCCl", "values": [{"measurement": "Potency", "setting": "[2]", "value": "inactive"}]}, {"smiles": "CCOC(=O)c1ccc(NC(=O)CN2CCCCC2)cc1", "values": [{"measurement": "Potency", "setting": "[2]", "value": "inactive"}, {"measurement": "Potency", "setting": "[3]", "value": "inactive"}]}, {"smiles": "CCN(CC)CCOC(=O)C(c1ccccc1)c1ccccc1", "values": [{"measurement": "Potency", "setting": "[1]", "value": "15.5 µM (active)"}, {"measurement": "Potency", "setting": "[2]", "value": "2.68 µM (active)"}, {"measurement": "Potency", "setting": "[3]", "value": "inactive"}]}, {"smiles": "Cc1ccc(S(=O)(=O)NC(=O)NC2CCCCC2)cc1", "values": [{"measurement": "Potency", "setting": "[2]", "value": "inactive"}, {"measurement": "Potency", "setting": "[3]", "value": "inactive"}]}, {"smiles": "C[C@H](CS)C(=O)N1CCC[C@H]1C(=O)O", "values": [{"measurement": "Potency", "setting": "[1]", "value": "inactive"}, {"measurement": "Potency", "setting": "[2]", "value": "inactive"}, {"measurement": "Potency", "setting": "[3]", "value": "inactive"}]}, {"smiles": "CCCCCCCCCCCCCOC(=O)CCSCCC(=O)OCCCCCCCCCCCCC", "values": [{"measurement": "activity change, negative = inhibition", "setting": "[2]", "value": "-9.44% [at 15.8 µM]"}]}, {"smiles": "CC(C)(C)NCC(O)COc1cccc2c1C[C@H](O)[C@H](O)C2", "note": "(stereo not given in full)", "values": [{"measurement": "Potency", "setting": "[2]", "value": "inactive"}, {"measurement": "Potency", "setting": "[3]", "value": "inactive"}]}, {"smiles": "CC(=O)NCCO", "values": [{"measurement": "Potency", "setting": "[2]", "value": "inactive"}]}, {"smiles": "CC1=CC[C@@H]2C[C@H]1C2(C)C", "values": [{"measurement": "Potency", "setting": "[3]", "value": "3.98 µM (active)"}]}, {"smiles": "c1ccc(CNc2ncnc3c2ncn3C2CCCCO2)cc1", "note": "(stereo not given)", "values": [{"measurement": "Potency", "setting": "[2]", "value": "inactive"}, {"measurement": "Potency", "setting": "[3]", "value": "inactive"}]}, {"smiles": "O=C(O)CN1C(=O)c2cccc3cccc(c23)C1=O", "values": [{"measurement": "Potency", "setting": "[2]", "value": "inactive"}]}, {"smiles": "COC(CC(C)CCCC(C)(C)O)OC", "note": "(stereo not given)", "values": [{"measurement": "Potency", "setting": "[2]", "value": "inactive"}, {"measurement": "Potency", "setting": "[3]", "value": "inactive"}]}, {"smiles": "CCCCCCC(O)CCOC(C)=O", "note": "(stereo not given)", "values": [{"measurement": "Potency", "setting": "[2]", "value": "inactive"}, {"measurement": "Potency", "setting": "[3]", "value": "inactive"}]}, {"smiles": "CCCCC(CC)COS(=O)(=O)O", "note": "(stereo not given)", "values": [{"measurement": "Potency", "setting": "[1]", "value": "inactive"}, {"measurement": "Potency", "setting": "[2]", "value": "inactive"}, {"measurement": "Potency", "setting": "[3]", "value": "inactive"}]}, {"smiles": "SCCc1cnccn1", "values": [{"measurement": "Potency", "setting": "[1]", "value": "35.6 µM (active)"}, {"measurement": "Potency", "setting": "[2]", "value": "inactive"}, {"measurement": "Potency", "setting": "[3]", "value": "inactive"}]}, {"smiles": "CC[C@H]1OC(=O)[C@H](C)[C@@H](O[C@H]2C[C@@](C)(OC)[C@@H](O)[C@H](C)O2)[C@H](C)[C@@H](O[C@@H]2O[C@H](C)C[C@H](N(C)C)[C@H]2O)[C@](C)(O)C[C@@H](C)C(=O)[C@H](C)[C@@H](O)[C@]1(C)O", "values": [{"measurement": "Potency", "setting": "[1]", "value": "inactive"}, {"measurement": "Potency", "setting": "[3]", "value": "3.45 µM (active)"}]}, {"smiles": "CC12CC3CC(C)(C1)CC(N)(C3)C2", "values": [{"measurement": "Potency", "setting": "[1]", "value": "inactive"}, {"measurement": "Potency", "setting": "[2]", "value": "inactive"}, {"measurement": "Potency", "setting": "[3]", "value": "inactive"}]}, {"smiles": "CC(O)Cn1cnc2c1c(=O)n(C)c(=O)n2C", "note": "(stereo not given)", "values": [{"measurement": "Potency", "setting": "[2]", "value": "inactive"}]}]}
